Test results taken from PubChem BioAssay (NCATS).
Records with an inconclusive call do not appear. Where a structure was tested more than once in an assay, its records may differ in their call. Calls of active or inactive are those of the source. Unless noted, calls come from the whole dose curve; as a rule, active = well fitted inhibition curve with a large enough effect; inconclusive = small, poorly fitted or top-dose-only effect; inactive = no such curve, though single readings can be large or run the other way.

Target: Cytochrome P450 2C9 (Homo sapiens) (UniProt P11712)
Assay: qHTS Assay for Inhibitors and Substrates of Cytochrome P450 2C9 (AID 883); note: nearly all actives have a fitted effect of over 60% in size; note: potency is the fitted concentration of half-maximal effect; for activity change, negative = inhibition: % is set by controls: 0 for no effect and ±100 for the full control effect
Conditions: recombinant CYP2C9, luciferin-H luminescence, 60 min; series mostly up to 11.4 µM; activity change, negative = inhibition: at the top concentration
How it was run: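 CYP2C9 deoxyluciferin hydroxylation, 37C, 60 min with NADPH regeneration; 10nM enzyme, 100uM Luciferin-H (KM). Glo detection reagent stopped reaction; luminescence normalized to sulphaphenazole (57uM) full inhibition.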

Cytochrome P450 2C9 (Homo sapiens), sequence (P11712 whole entry, looked up): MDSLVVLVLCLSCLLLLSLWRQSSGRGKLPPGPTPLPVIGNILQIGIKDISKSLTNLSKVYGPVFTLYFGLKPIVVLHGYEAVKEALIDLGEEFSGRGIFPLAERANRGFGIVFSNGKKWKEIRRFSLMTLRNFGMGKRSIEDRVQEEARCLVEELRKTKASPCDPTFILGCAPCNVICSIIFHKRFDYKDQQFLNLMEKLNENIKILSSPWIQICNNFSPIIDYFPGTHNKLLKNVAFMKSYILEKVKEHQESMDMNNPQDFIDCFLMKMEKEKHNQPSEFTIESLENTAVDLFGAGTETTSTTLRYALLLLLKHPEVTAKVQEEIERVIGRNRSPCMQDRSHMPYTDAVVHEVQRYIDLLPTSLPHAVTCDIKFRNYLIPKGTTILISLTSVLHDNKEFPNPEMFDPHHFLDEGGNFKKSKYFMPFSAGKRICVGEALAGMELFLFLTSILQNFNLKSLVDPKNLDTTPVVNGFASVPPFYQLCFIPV

| SMILES | activity change, negative = inhibition | Potency |
| --- | --- | --- |
| COC(=O)NC(/C(C(=O)OC)=C(\C)NCc1ccccc1)c1cccc(C)c1 (stereo not given) | -12.9% (inactive) |  |
| COc1ccc(OC[C@@H](CO)OC)cc1 | 40.7% (inactive) |  |
| CC(C)CO/N=C1/[C@H]2O[C@@H]2[C@@H](O)[C@H]2[C@H]1CCn1c(=O)n(-c3ccccc3)c(=O)n12 | 36.9% (inactive) |  |
| CC(=O)OC[C@@H]1O[C@@H](O/N=C2/C[C@@H](O)[C@@H](O)[C@@H]3[C@@H]4C(=O)N(C5CCCCC5)C(=O)[C@H]4CC[C@@H]23)[C@H](OC(C)=O)[C@H](OC(C)=O)[C@@H]1OC(C)=O | 41.1% (inactive) |  |
| COC(=O)C1C(C)OC(=O)NC1c1ccccc1 (stereo not given) | 7.66% (inactive) |  |
| C=CC[C@@H]1C=C[C@H](O/N=C2\c3cc(OC)ccc3O[C@H](c3cccc(OC)c3)[C@H]2O)[C@H](CO)O1 |  | 0.398 µM (active) |
| O=C1C[C@@H](O)[C@@H](O)[C@H]2[C@@H]3C(=O)N(Cc4ccccc4)C(=O)[C@@H]3CC[C@H]12 | 35.7% (inactive) |  |
| COc1ccc(-c2ccc3c(n2)CCCN3C[C@H](O)CN2CCCc3nc(C)c(C)cc32)cc1 |  | 3.98 µM (active) |
| COC(=O)NC(/C(C(=O)OC)=C(\C)NCc1ccccc1)c1cccc(F)c1 (stereo not given) | 62.2% (inactive) |  |
| CCOC(=O)[C@]1(C(NC(=O)OC)c2cccc(F)c2)CCCC1=O (stereo not given in full) | 25.2% (inactive) |  |
| C=C(C)C(=O)OCC1CN2C(CCC(C)C2c2ccc(Br)cc2)C(=O)O1 (stereo not given) |  | inactive |
| COC(=O)C1=C(C)N(Cc2ccccc2)C2=C(C(C)=O)C(c3ccccc3)[C@@](O)(C(=O)OC)C(=O)N2C1c1ccccc1 (stereo not given in full) |  | inactive |
| COC(=O)[C@H](CCSC)NC(=O)C/C=C\[C@@H](C)CO | -9.76% (inactive) |  |
| CC(=O)OC[C@@H]1O[C@@H](O/N=C2/C[C@@H](O)[C@@H](O)[C@@H]3[C@@H]4C(=O)N(C(C)(C)C)C(=O)[C@H]4CC[C@@H]23)[C@H](OC(C)=O)[C@H](OC(C)=O)[C@@H]1OC(C)=O | 24.8% (inactive) |  |
| CCOC(=O)N/N=C1/C[C@@H](O)[C@@H](O)[C@@H]2[C@@H]3C(=O)N(c4cccc(Oc5ccccc5)c4)C(=O)[C@H]3CC[C@@H]12 | 30.8% (inactive) |  |
| COc1ccc(OC2C=CC(c3ccccc3)OC2CO)cc1 (stereo not given) | 2.34% (inactive) |  |

Target: Cytochrome P450 3A4 (Homo sapiens) (UniProt P08684)
Assay: qHTS Assay for Inhibitors and Substrates of Cytochrome P450 3A4 (AID 884); note: nearly all actives have a fitted effect of over 50% in size; note: potency is the fitted concentration of half-maximal effect; for activity change, negative = inhibition: % is set by controls: 0 for no effect and ±100 for the full control effect
Conditions: recombinant CYP3A4, Luciferin-PPXE luminescence; series mostly up to 57.1 µM; activity change, negative = inhibition: at the top concentration
How it was run: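 Luminescent readout of luciferin produced by CYP3A4 (20 nM) dealkylation of Luciferin-PPXE, 25 uM (its KM). NADPH-driven reaction ran 60 min at RT after 10 min compound preincubation; data scaled to 57 uM ketoconazole as 100% inhibition.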

Cytochrome P450 3A4 (Homo sapiens), sequence (P08684 whole entry, looked up): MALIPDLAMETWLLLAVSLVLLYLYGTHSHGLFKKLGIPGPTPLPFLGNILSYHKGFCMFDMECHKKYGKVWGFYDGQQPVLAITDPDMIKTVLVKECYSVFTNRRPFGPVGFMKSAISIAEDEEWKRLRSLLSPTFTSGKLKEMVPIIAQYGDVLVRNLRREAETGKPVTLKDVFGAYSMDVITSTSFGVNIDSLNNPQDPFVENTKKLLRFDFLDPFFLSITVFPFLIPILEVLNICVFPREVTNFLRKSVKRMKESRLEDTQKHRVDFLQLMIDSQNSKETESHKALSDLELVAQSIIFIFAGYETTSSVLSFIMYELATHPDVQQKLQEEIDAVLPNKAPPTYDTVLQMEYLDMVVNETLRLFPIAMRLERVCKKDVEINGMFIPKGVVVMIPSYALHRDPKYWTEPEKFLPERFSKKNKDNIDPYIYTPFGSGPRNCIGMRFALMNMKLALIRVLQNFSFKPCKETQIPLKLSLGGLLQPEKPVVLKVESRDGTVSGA

| SMILES | activity change, negative = inhibition | Potency |
| --- | --- | --- |
| COC(=O)NC(/C(C(=O)OC)=C(\C)NCc1ccccc1)c1cccc(C)c1 (stereo not given) | -22.4% [at 11.4 µM] (inactive) |  |
| COC(=O)C1C(C)OC(=O)NC1c1ccccc1 (stereo not given) | -16.6% [at 11.4 µM] (inactive) |  |
| COC(=O)NC(/C(C(=O)OC)=C(\C)NCc1ccccc1)c1cccc(F)c1 (stereo not given) | -19.8% [at 11.4 µM] (inactive) |  |
| CCOC(=O)[C@]1(C(NC(=O)OC)c2cccc(F)c2)CCCC1=O (stereo not given in full) | -16.9% [at 11.4 µM] (inactive) |  |
| C=C(C)C(=O)OCC1CN2C(CCC(C)C2c2ccc(Br)cc2)C(=O)O1 (stereo not given) | -21.6% [at 11.4 µM] (inactive) | 3.16 µM (active) |
| COC(=O)C1=C(C)N(Cc2ccccc2)C2=C(C(C)=O)C(c3ccccc3)[C@@](O)(C(=O)OC)C(=O)N2C1c1ccccc1 (stereo not given in full) | -19% [at 11.4 µM] (inactive) | 3.98 µM (active) |

Tested on: not listed separately
Assay: qHTS profiling for inhibitors of Plasmodium falciparum (3D7) proliferation (AID 743322);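 note: infected erythrocytes exposed to compound for 72 h before lysis; 100% = DMSO vehicle wells and 0% = 0.29 µM artemisinin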
Conditions: P. falciparum 3D7 proliferation; at 28.7 µM (top of the series)
How it was run: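 Parasite DNA was quantified by SYBR Green I fluorescence (ex 485, em 535 nm) after overnight lysis in saponin/Triton buffer at room temperature. Cultures at 0.3% parasitemia and 2.5% hematocrit were first exposed to compound for 72 h at 37 C; signals were normalised to artemisinin (0.29 uM) and vehicle wells.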

| SMILES | remaining parasite growth % (stronger effect = lower value) [%] |
| --- | --- |
| CCCC[C@@H]1C[C@@H](C(=O)NC([C@H](C)Cl)[C@H]2O[C@H](S)[C@H](O)[C@@H](O)[C@@H]2O)N(C)C1 (stereo not given in full) | 39 |
| O=CN(O)CCCP(=O)(O)O | 11.2 |
| O=C([C@@H](Cc1ccc(O[S+](=O)([O-])c2cccc3cccnc23)cc1)N[S+](=O)([O-])c1cccc2cccnc12)N1CCN(c2ccccc2)CC1 | 0.884 |
| CO[C@@]12[C@H](COC(N)=O)C3=C(C(=O)C(C)=C(N)C3=O)N1C[C@H]1N[C@H]12 | -0.57 |
| Cc1nc2c(C#N)cccc2n1-c1ccc(C(=O)NC2CC2)s1 | 0.492 |
| C[C@H]1Cc2c([nH]c3cc(Cl)c(F)cc23)[C@@]2(N1)C(=O)Nc1ccc(Cl)cc12 | -1.02 |
| CCN(CC)CCOc1ccc2c(=O)c3ccc(Cl)cc3n(CCN(CC)CC)c2c1 | -1.28 |
| CCOc1ccc(F)cc1C1(O)C(N)=Nc2ccc(Cl)cc21 (stereo not given) | 0.18 |

Tested on: not listed separately
Assay: qHTS profiling for inhibitors of Plasmodium falciparum (DD2) proliferation (AID 743323; call rule not given here)
Conditions: lower = more inhibition; at 28.7 µM (top of the series)
How it was run: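 P. falciparum Dd2-infected erythrocytes (0.3% parasitemia, 2.5% hematocrit) exposed 72 h at 37 C, 5% CO2. Lysis with SYBR Green, overnight at room temperature, fluorescence 485/535 nm; normalized to 0.29 uM artemisinin and DMSO.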

| SMILES | activity, percent of control [%] |
| --- | --- |
| CCCC[C@@H]1C[C@@H](C(=O)NC([C@H](C)Cl)[C@H]2O[C@H](S)[C@H](O)[C@@H](O)[C@@H]2O)N(C)C1 (stereo not given in full) | 33.1 |
| O=CN(O)CCCP(=O)(O)O | 11.8 |
| O=C([C@@H](Cc1ccc(O[S+](=O)([O-])c2cccc3cccnc23)cc1)N[S+](=O)([O-])c1cccc2cccnc12)N1CCN(c2ccccc2)CC1 | 3.45 |
| CO[C@@]12[C@H](COC(N)=O)C3=C(C(=O)C(C)=C(N)C3=O)N1C[C@H]1N[C@H]12 | 0.869 |
| Cc1nc2c(C#N)cccc2n1-c1ccc(C(=O)NC2CC2)s1 | 1.69 |
| C[C@H]1Cc2c([nH]c3cc(Cl)c(F)cc23)[C@@]2(N1)C(=O)Nc1ccc(Cl)cc12 | -0.226 |
| CCN(CC)CCOc1ccc2c(=O)c3ccc(Cl)cc3n(CCN(CC)CC)c2c1 | 0.385 |
| CCOc1ccc(F)cc1C1(O)C(N)=Nc2ccc(Cl)cc21 (stereo not given) | 0.185 |
